Measured values as given in PMC11062922 (Nature Chemical Biology, 2023).
Like-named read-outs stand apart in the source and are kept apart here.

Tests used:
Set-up in all cases: species or system human, MV4-11 + K-562 + COLO205 + SK-N-BE2 + OVCAR-8
LATS1 = conditions: read-out: apparent Kd, n = 1
PRKCD = conditions: read-out: apparent Kd, n = 1
DYRK1A = conditions: read-out: apparent Kd, n = 1
PTK2 = conditions: read-out: apparent Kd, compound concentrations: 100 nM and 1000 nM (sheet 'Samples'), n = 1
MYLK3 = conditions: read-out: apparent Kd, n = 1
PRKD2 = conditions: read-out: apparent Kd, n = 1
CDK7 = conditions: read-out: apparent Kd, compound concentrations: 100 nM and 1000 nM (sheet 'Samples'), n = 1
ERCC2 = conditions: read-out: apparent Kd, compound concentrations: 100 nM and 1000 nM (sheet 'Samples'), n = 1
FER = conditions: read-out: apparent Kd, compound concentrations: 100 nM and 1000 nM (sheet 'Samples'), n = 1
PTK2B = conditions: read-out: apparent Kd, compound concentrations: 100 nM and 1000 nM (sheet 'Samples'), n = 1
RPS6KA6 = conditions: read-out: apparent Kd, compound concentrations: 100 nM and 1000 nM (sheet 'Samples'), n = 1
CDKL5 = conditions: read-out: apparent Kd, n = 1
MARK4 = conditions: read-out: apparent Kd, n = 1
PRKD3 = conditions: read-out: apparent Kd, n = 1
PLK4 = conditions: read-out: apparent Kd, n = 1
STK10 = conditions: read-out: apparent Kd; compound concentrations:100 nM and 1000 nM (sheet 'Samples'); n = 1
FLT3 = conditions: read-out: apparent Kd, compound concentrations: 100 nM and 1000 nM (sheet 'Samples'), n = 1
PIP4K2C = conditions: read-out: apparent Kd; compound concentrations: 100 nM and 1000 nM (sheet 'Samples'), CATDS: 1.6714878320236801E-2; n = 1
PRKCQ = conditions: read-out: apparent Kd; compound concentrations: 100 nM and 1000 nM (sheet 'Samples'), CATDS: 1.8945184174552199E-2; n = 1
[1] = compound concentrations:100 nM and 1000 nM (sheet 'Samples')

## Cl.Cl.NC[C@H](CC1CCCCC1)NC(=O)c1ccc(-c2ccnc3[nH]ccc23)s1.NC[C@H](CC1CCCCC1)NC(=O)c1ccc(-c2ccnc3[nH]ccc23)s1 [GSK1581428A]
LATS1; [1]
  potency estimated from few doses: 1120 nM
PRKCD; [1]
  potency estimated from few doses: 719 nM

## O=C1N=C(NCc2ccccc2Br)S/C1=C\c1ccc2ncccc2c1 [RO4506918-000]
DYRK1A; compound concentrations: 100 nM and 1000 nM (sheet 'Samples'), CATDS: 8.9156542240232201E-2
  potency estimated from few doses: 912 nM

## CCC(CC)(CC)n1cnc2c(N)ncnc21 [SKF-97620]
PTK2; CATDS: 2.8719302746770599E-2
  potency estimated from few doses: 1140 nM

## O=C1N=C(N[C@H](CO)c2ccccc2)S/C1=C\c1ccc2ncccc2c1 [RO4554339-000]
MYLK3; compound concentrations: 100 nM and 1000 nM (sheet 'Samples'), CATDS: 0.15441229792148201
  potency estimated from few doses: 303 nM
PRKD2; compound concentrations: 100 nM and 1000 nM (sheet 'Samples'), CATDS: 0.111650130871897
  potency estimated from few doses: 671 nM

## Cn1cc(C2=C(c3ccc(OC[C@@H](O)CO)cc3)C(=O)NC2=O)c2ccccc21 [RO3208546-000]
CDK7; CATDS: 4.6127698813653598E-2
  potency estimated from few doses: 768 nM
ERCC2; CATDS: 5.3996089618989399E-2
  potency estimated from few doses: 559 nM
FER; CATDS: 5.24891250459407E-2
  potency estimated from few doses: 590 nM
PTK2B; CATDS: 4.1151087302781601E-2
  potency estimated from few doses: 996 nM
PTK2; CATDS: 4.2596941934388698E-2
  potency estimated from few doses: 918 nM
RPS6KA6; CATDS: 5.0913712031047997E-2
  potency estimated from few doses: 626 nM

## NS(=O)(=O)c1ccc(N/N=C2\C(=O)Nc3ccc4ncccc4c32)cc1 [GW305178X]
CDKL5; compound concentrations: 100 nM and 1000 nM (sheet 'Samples'), CATDS: 5.21381649539812E-2
  potency estimated from few doses: 867 nM

## Cl.Nc1nc(-c2ccc3c(c2)C(=Cc2cc(Br)c(O)c(Br)c2)C(=O)N3)cs1 [GW407323A]
CDKL5; compound concentrations: 100 nM and 1000 nM (sheet 'Samples'), CATDS: 9.5267986760985093E-2
  potency estimated from few doses: 73.7 nM
DYRK1A; compound concentrations: 100 nM and 1000 nM (sheet 'Samples'), CATDS: 7.6450134498411204E-2
  potency estimated from few doses: 110 nM
MARK4; compound concentrations: 100 nM and 1000 nM (sheet 'Samples'), CATDS: 2.9036597376729201E-2
  potency estimated from few doses: 1630 nM
MYLK3; compound concentrations: 100 nM and 1000 nM (sheet 'Samples'), CATDS: 0.25523575381679198
  potency estimated from few doses: 17.2 nM
PRKD2; compound concentrations: 100 nM and 1000 nM (sheet 'Samples'), CATDS: 3.4430997277348899E-2
  potency estimated from few doses: 812 nM
PRKD3; compound concentrations: 100 nM and 1000 nM (sheet 'Samples'), CATDS: 3.1520603000909302E-2
  potency estimated from few doses: 1130 nM

## Cn1cc(C2=C(c3c(S(C)=O)n(C)c4ccccc34)C(=O)NC2=O)c2ccccc21 (centres unmarked) [RO0317379-000]
CDKL5; compound concentrations: 100 nM and 1000 nM (sheet 'Samples'), CATDS: 0.106131192264054
  potency estimated from few doses: 1600 nM

## O=C(Nc1n[nH]c2nc(-c3ccccc3O)ccc12)C1CC1 [SB-711880]
CDKL5; [1]
  potency estimated from few doses: 1450 nM
LATS1; [1]
  potency estimated from few doses: 1030 nM
MARK4; [1]
  potency estimated from few doses: 1680 nM
MYLK3; [1]
  potency estimated from few doses: 219 nM
PLK4; [1]
  potency estimated from few doses: 867 nM
PRKD2; [1]
  potency estimated from few doses: 712 nM
PRKD3; [1]
  potency estimated from few doses: 570 nM
STK10
  potency estimated from few doses: 1200 nM

## Nc1nccc(-c2ccc3c(N)n[nH]c3c2)n1 [GSK1034945A]
DYRK1A; [1]
  potency estimated from few doses: 117 nM
MARK4; [1]
  potency estimated from few doses: 1790 nM
MYLK3; [1]
  potency estimated from few doses: 65.5 nM
PRKD2; [1]
  potency estimated from few doses: 2030 nM
STK10
  potency estimated from few doses: 1120 nM

## Cc1cc(NC(=O)c2cccc(NC(=O)/C=C/CN(C)C)c2)ccc1Nc1nccc(-c2cccnc2)n1 [JNK-IN-7]
CDKL5; [1]
  potency estimated from few doses: 958 nM

## COc1ccc(Nc2nccc(NCCNC(=O)Nc3cc(C)ccc3C)n2)cc1 [GSK1379899A]
ERCC2; CATDS: 4.8239081355384503E-2
  potency estimated from few doses: 1270 nM
FER; CATDS: 5.8591090270846503E-2
  potency estimated from few doses: 821 nM
PRKD2; compound concentrations: 100 nM and 1000 nM (sheet 'Samples'), CATDS: 5.1330821571124501E-2
  potency estimated from few doses: 1100 nM
PTK2B; CATDS: 5.6831578265935698E-2
  potency estimated from few doses: 876 nM
RPS6KA6; CATDS: 5.53882917247734E-2
  potency estimated from few doses: 926 nM

## O=C1N=C(NCCc2ccccc2Cl)S/C1=C\c1ccc2ncccc2c1 [RO4498484-000]
CDKL5; compound concentrations: 100 nM and 1000 nM (sheet 'Samples'), CATDS: 6.1493092563951302E-2
  potency estimated from few doses: 1600 nM
DYRK1A; compound concentrations: 100 nM and 1000 nM (sheet 'Samples'), CATDS: 8.1161352179904903E-2
  potency estimated from few doses: 673 nM
FLT3; CATDS: 6.2849399961882796E-2
  potency estimated from few doses: 1470 nM

## Cl.Cl.NCC(NC(=O)c1cc(-c2ccnc3[nH]ccc23)cs1)c1ccccc1.NCC(NC(=O)c1cc(-c2ccnc3[nH]ccc23)cs1)c1ccccc1 (centres unmarked) [GSK1229959A]
CDK7; CATDS: 2.3944449367716902E-2
  potency estimated from few doses: 349 nM
CDKL5; compound concentrations: 100 nM and 1000 nM (sheet 'Samples'), CATDS: 5.0422739373742101E-2
  potency estimated from few doses: 33.2 nM
DYRK1A; compound concentrations: 100 nM and 1000 nM (sheet 'Samples'), CATDS: 1.8409243102770301E-2
  potency estimated from few doses: 1200 nM
ERCC2; CATDS: 2.07815599628208E-2
  potency estimated from few doses: 649 nM
MYLK3; compound concentrations: 100 nM and 1000 nM (sheet 'Samples'), CATDS: 2.3428006567825201E-2
  potency estimated from few doses: 382 nM
PIP4K2C
  potency estimated from few doses: 2230 nM
PRKCD; compound concentrations: 100 nM and 1000 nM (sheet 'Samples'), CATDS: 2.3457230282112398E-2
  potency estimated from few doses: 380 nM
PRKCQ
  potency estimated from few doses: 1030 nM
PTK2B; CATDS: 1.9759894186564299E-2
  potency estimated from few doses: 828 nM

## CCn1c(-c2nonc2N)nc2cncc(C(=O)N3CC[C@H](N)C3)c21.Cl [SB-772077-B]
DYRK1A; [1]
  potency estimated from few doses: 1520 nM
PRKCD; [1]
  potency estimated from few doses: 843 nM

## COc1cccc(C2=C(c3c(C)n(C)c4ccccc34)C(=O)NC2=O)c1 [RO3300167-000]
LATS1; compound concentrations: 100 nM and 1000 nM (sheet 'Samples'), CATDS: 7.6284475672850502E-2
  potency estimated from few doses: 1700 nM
MARK4; compound concentrations: 100 nM and 1000 nM (sheet 'Samples'), CATDS: 8.0513919134026293E-2
  potency estimated from few doses: 1480 nM
PRKD2; compound concentrations: 100 nM and 1000 nM (sheet 'Samples'), CATDS: 8.0855416148342393E-2
  potency estimated from few doses: 1470 nM
PRKD3; compound concentrations: 100 nM and 1000 nM (sheet 'Samples'), CATDS: 7.4607672697658597E-2
  potency estimated from few doses: 1800 nM

## COc1cc2ncn(-c3cc(OCc4ccccc4S(C)(=O)=O)c(C#N)s3)c2cc1OC [GSK319347A]
MYLK3; compound concentrations: 100 nM and 1000 nM (sheet 'Samples'), CATDS: 9.2768404511317695E-2
  potency estimated from few doses: 1190 nM
PLK4; compound concentrations: 100 nM and 1000 nM (sheet 'Samples'), CATDS: 8.6919710650877405E-2
  potency estimated from few doses: 1390 nM

## COc1cc[nH]c1/C=C1\C(=O)Nc2ccc(F)c(I)c21 [RO0281567-000]
FLT3; CATDS: 0.206841572593601
  potency estimated from few doses: 374 nM
MYLK3; compound concentrations: 100 nM and 1000 nM (sheet 'Samples'), CATDS: 0.10963488486357401
  potency estimated from few doses: 1520 nM

## NS(=O)(=O)c1ccc(N/N=C2\C(=O)Nc3ccc(-c4cnco4)cc32)cc1 [GW276655_KCGS]
MYLK3; [1]
  potency estimated from few doses: 988 nM
